According to PubChem BioAssay (EPA / NIEHS):
Values joined by “and” are separate entries in the source; they are usually repeats but may differ in a detail not shown here. Identical values can stand only once. Inconclusive results are not listed. The source holds several records for some structures; these can differ, active in one and inactive in another. Active and inactive are the calls of the source. Rule for the calls: active = hit-call score of the fitted dose curve at least 0.9, where 1 is the maximum; inconclusive = response in the unintended direction; inactive = score below 0.9.

Key:
[1] = target: Peroxisome proliferator-activated receptor gamma (Homo sapiens) (UniProt P37231); test: NVS_NR_hPPARg: NovaScreen (NVS) Nuclear Receptor Binding Assay for human Peroxisome Proliferator-activated Receptor gamma (PPARg) (AID 2283370)
Summary of the method: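 Chemicals were tested first in duplicate at 25 uM, then in concentration series if active. Binding to cell-free PPARg protein was measured by fluorescence polarization after 2 h, with loss of signal scored against DMSO.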

[2] = target: human Dopamine Transporter (DAT), SLC6A3 (gene 6531) (UniProt Q01959); test: NVS_TR_hDAT: NovaScreen (NVS) Transporter Assay for human Dopamine Transporter (DAT) (AID 2283374);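 note: activity means loss of bound radioligand signal relative to DMSO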
Summary of the method: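 Cell-free radioligand displacement binding at human DAT, 1 h after dosing, with filtration and scintillation counting. Primary screen in duplicate at 25 uM, actives then in concentration series. Loss of bound signal versus DMSO scored.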

[3] = target: mouse Estrogen Receptor alpha (Era), Esr1 (gene 13982) (UniProt P19785); test: NVS_NR_mERa: NovaScreen (NVS) Nuclear Receptor Binding Assay for mouse Estrogen Receptor alpha (Era) (AID 2283378);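 note: hit means loss of bound radioligand signal relative to DMSO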
Summary of the method: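 Extracted mouse Era incubated with tritiated or iodinated radioligand plus test chemical, 18 h. Bound fraction separated on filters, counted by scintillation. DMSO = negative control/baseline; duplicate single-point at 25 uM, then concentration-response follow-up.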

[4] = target: Estrogen receptor beta (Homo sapiens) (UniProt Q92731); test: OT_ER_ERbERb_1440: Odyssey Thera (OT) 24-hour HEK293T Protein-Complementation Assay for Estrogen Receptor-beta/-beta Homodimer (AID 2283380);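 note: scored as signal increase over DMSO baseline for both agonists and antagonists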
Summary of the method: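 HEK293T cells stably expressing ER beta LBD (aa 310-547) homodimer fragment-complementation reporter, dosed 24 h. Cells formaldehyde-fixed, Draq5-stained; gain in nuclear (agonist) or nuclear plus cytoplasmic (antagonist) fluorescence versus DMSO read by laser scanning cytometry.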

[5] = target: human Norepinephrine Transporter (NET), SLC6A2 (gene 6530) (UniProt P23975); test: NVS_TR_hNET: NovaScreen (NVS) Transporter Assay for human Norepinephrine Transporter (NET) (AID 2283377);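 note: displacement of radioligand from human NET seen as loss of scintillation signal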
Summary of the method: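 Cell-free radioligand binding using CHO-derived membrane protein expressing human NET, read by filter scintillation counting 1 h after dosing; loss of signal vs DMSO. Initial duplicate screen at 25 uM, actives retested in concentration series.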

[6] = target: Agonist Androgen Response Element (ARE), AR (gene 367) (UniProt P10275); test: OT_AR_ARELUC_AG_1440: Odyssey Thera (OT) 24-hour CHO-K1 Luciferase Assay for Agonist Androgen Response Element (ARE) (AID 2283379)
Summary of the method: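 CHO-K1 cells carrying an ARE-driven luciferase reporter were exposed to compounds for 24 h. Luminescence was then read after adding a D-luciferin/ATP mix, and activity was scored as a gain in signal over DMSO vehicle.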

[7] = target: human Serotonin Transporter (SERT), SLC6A4 (gene 6532) (UniProt P31645); test: NVS_TR_hSERT: NovaScreen (NVS) Transporter Assay for human Serotonin Transporter (SERT) (AID 2283372)
Summary of the method: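 Radioligand binding to native SERT in human platelet membranes, read by filter-based scintillation counting 1 h after dosing. Primary screen in duplicate at 25 uM; actives followed up in concentration series; loss of signal versus DMSO baseline.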

[8] = test system: rat Norepinephrine Transporter (NET), gene 83511; test: NVS_TR_rNET: NovaScreen (NVS) Transporter Assay for rat Norepinephrine Transporter (NET) (AID 2283373)
Summary of the method: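 Rat forebrain membranes; radioligand binding measured by filter-based scintillation counting 1 hour after dosing. Loss of specific binding versus DMSO baseline scored; primary screen in duplicate at 25 uM, actives followed up in concentration series.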

[9] = target: Norway rat Vesicular Monoamine Transporter (VMAT2), neurotransmitter transporter, Slc18a2 (gene 25549) (UniProt Q01827); test: NVS_TR_rVMAT2: NovaScreen (NVS) Transporter Assay for Norway rat Vesicular Monoamine Transporter (VMAT2), neurotransmitter transporter (AID 2283376);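 note: actives lower the bound radioligand signal below the DMSO level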
Summary of the method: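 Radioligand displacement binding on rat forebrain tissue preparation, filter-based scintillation read-out 1 hour after dosing. Primary screen in duplicate at 25 uM, then concentration series for actives; loss of signal versus DMSO.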

[10] = target: rat Serotonin Transporter (SERT), Slc6a4 (gene 25553) (UniProt P31652); test: NVS_TR_rSERT: NovaScreen (NVS) Transporter Assay for rat Serotonin Transporter (SERT) (AID 2283375)
Summary of the method: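 Filtration-based radiodetection quantified loss of specific radioligand binding in rat forebrain membranes after 1 hour of chemical exposure, relative to DMSO. Chemicals were first tested in duplicate at 25 uM.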

Sequence of mouse Estrogen Receptor alpha (Era), Esr1 (gene 13982) (P19785 whole entry, looked up): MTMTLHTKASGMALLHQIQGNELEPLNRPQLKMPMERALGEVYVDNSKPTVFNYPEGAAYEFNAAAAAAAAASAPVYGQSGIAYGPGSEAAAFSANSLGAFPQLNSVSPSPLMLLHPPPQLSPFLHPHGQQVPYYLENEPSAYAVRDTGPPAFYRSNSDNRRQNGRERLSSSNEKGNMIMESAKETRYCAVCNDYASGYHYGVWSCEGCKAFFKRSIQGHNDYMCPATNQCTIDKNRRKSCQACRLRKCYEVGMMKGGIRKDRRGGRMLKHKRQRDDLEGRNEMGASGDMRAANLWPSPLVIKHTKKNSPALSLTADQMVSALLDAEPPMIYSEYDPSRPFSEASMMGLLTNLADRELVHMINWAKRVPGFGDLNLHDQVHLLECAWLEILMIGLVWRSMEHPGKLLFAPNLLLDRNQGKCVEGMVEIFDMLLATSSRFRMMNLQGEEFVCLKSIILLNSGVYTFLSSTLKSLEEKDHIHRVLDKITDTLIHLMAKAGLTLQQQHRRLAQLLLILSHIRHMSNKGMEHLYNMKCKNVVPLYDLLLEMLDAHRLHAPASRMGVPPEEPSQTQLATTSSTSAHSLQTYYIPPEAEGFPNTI
Sequence of Peroxisome proliferator-activated receptor gamma (Homo sapiens) (P37231 whole entry, looked up): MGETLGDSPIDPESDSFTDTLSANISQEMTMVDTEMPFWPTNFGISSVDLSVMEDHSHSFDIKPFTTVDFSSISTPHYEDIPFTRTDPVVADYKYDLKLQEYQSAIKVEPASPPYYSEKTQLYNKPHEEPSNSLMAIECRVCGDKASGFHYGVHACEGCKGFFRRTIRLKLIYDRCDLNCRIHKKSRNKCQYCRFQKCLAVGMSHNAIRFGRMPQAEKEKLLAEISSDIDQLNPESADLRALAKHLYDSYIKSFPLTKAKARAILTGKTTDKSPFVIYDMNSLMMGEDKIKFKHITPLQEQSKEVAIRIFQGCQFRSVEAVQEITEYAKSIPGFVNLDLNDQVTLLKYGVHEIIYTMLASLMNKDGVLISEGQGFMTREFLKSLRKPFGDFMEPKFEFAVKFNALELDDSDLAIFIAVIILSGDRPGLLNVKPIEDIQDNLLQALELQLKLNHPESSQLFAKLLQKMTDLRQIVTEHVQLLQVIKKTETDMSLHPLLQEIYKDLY
Sequence of human Dopamine Transporter (DAT), SLC6A3 (gene 6531) (Q01959 whole entry, looked up): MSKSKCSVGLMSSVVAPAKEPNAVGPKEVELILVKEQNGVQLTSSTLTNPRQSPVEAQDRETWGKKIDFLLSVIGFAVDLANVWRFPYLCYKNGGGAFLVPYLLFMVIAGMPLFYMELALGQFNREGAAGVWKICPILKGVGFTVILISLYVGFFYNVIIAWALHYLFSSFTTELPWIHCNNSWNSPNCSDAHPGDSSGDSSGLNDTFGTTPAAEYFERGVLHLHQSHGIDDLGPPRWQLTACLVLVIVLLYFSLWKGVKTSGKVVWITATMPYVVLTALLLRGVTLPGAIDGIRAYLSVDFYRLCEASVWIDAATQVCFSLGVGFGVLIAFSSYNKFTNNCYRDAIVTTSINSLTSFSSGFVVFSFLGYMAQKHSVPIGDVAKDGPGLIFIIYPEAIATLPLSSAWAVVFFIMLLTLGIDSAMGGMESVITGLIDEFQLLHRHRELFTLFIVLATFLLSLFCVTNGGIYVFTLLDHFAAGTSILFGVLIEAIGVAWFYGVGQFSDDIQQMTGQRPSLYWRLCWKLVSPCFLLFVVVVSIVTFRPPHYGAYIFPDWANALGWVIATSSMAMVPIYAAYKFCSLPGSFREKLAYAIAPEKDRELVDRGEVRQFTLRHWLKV
Sequence of Agonist Androgen Response Element (ARE), AR (gene 367) (P10275 whole entry, looked up): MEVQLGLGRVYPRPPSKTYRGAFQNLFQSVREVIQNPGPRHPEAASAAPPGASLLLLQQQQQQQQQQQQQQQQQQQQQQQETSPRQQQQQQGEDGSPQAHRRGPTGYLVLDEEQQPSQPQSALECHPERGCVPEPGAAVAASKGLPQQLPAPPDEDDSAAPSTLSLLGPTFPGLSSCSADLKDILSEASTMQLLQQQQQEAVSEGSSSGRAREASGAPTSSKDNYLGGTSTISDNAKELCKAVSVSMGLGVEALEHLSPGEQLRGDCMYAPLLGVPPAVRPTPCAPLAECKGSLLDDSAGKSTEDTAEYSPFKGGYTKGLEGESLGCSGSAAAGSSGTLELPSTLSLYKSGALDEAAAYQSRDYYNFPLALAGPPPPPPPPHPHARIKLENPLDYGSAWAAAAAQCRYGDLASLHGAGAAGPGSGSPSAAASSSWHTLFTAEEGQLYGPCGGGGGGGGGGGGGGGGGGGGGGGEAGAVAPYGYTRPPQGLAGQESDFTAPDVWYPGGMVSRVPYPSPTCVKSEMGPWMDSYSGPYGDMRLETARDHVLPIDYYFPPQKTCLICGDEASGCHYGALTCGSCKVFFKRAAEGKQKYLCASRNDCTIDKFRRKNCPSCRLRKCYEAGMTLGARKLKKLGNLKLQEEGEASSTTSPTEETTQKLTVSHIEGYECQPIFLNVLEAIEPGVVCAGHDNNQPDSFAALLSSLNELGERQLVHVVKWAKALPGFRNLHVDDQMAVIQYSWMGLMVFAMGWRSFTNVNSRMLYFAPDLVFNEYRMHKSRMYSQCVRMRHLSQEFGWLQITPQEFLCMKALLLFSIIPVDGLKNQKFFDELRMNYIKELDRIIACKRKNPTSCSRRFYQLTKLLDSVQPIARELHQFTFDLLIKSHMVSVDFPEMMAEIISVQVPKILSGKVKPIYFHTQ
Sequence of Estrogen receptor beta (Homo sapiens) (Q92731 whole entry, looked up, the tested form may be a part): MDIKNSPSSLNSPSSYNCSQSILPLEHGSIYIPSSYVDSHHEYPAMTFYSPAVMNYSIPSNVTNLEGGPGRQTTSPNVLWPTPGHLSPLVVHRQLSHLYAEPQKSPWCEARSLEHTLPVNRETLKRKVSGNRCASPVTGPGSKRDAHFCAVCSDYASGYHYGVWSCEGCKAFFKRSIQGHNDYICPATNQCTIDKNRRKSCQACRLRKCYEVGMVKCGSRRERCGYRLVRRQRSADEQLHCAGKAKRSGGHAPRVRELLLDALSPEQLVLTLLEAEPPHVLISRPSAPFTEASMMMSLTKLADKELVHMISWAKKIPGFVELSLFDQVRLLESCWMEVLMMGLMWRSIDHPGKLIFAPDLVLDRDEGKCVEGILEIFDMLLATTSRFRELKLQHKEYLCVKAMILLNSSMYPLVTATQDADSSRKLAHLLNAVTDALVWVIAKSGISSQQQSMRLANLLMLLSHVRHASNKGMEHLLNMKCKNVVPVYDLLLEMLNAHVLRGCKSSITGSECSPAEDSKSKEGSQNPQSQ
Sequence of human Norepinephrine Transporter (NET), SLC6A2 (gene 6530) (P23975 whole entry, looked up): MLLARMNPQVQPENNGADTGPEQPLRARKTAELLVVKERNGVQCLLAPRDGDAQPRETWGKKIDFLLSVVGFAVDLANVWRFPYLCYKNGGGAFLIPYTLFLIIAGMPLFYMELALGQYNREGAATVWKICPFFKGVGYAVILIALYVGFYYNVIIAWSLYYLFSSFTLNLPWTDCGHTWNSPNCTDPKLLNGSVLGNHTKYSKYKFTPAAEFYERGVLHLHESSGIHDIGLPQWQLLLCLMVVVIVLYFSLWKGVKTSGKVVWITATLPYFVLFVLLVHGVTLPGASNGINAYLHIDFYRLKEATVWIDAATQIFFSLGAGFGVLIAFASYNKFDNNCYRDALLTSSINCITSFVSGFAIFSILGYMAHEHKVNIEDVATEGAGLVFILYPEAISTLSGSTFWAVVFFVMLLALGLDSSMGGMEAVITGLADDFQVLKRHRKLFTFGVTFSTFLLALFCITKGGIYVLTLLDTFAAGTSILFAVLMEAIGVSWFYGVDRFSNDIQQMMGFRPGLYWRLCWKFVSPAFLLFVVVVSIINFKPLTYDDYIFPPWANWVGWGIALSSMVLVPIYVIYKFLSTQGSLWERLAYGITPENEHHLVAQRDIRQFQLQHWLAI
Sequence of human Serotonin Transporter (SERT), SLC6A4 (gene 6532) (P31645 whole entry, looked up): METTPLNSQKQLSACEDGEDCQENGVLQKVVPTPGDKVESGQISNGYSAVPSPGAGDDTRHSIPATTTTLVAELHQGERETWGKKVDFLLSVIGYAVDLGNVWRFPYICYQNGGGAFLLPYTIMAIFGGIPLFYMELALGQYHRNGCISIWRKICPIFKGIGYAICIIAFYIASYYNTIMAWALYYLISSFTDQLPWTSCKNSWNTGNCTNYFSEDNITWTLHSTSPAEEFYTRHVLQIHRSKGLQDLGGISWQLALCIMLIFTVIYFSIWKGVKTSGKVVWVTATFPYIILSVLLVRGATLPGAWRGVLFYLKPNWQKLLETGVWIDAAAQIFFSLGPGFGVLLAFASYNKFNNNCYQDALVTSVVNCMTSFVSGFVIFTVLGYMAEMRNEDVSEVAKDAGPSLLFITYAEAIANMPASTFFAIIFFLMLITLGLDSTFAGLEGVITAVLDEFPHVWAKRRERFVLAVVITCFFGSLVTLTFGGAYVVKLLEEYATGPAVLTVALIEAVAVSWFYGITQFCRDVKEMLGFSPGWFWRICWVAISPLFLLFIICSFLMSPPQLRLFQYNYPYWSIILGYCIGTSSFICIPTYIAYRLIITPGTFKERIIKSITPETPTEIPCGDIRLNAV
Sequence of Norway rat Vesicular Monoamine Transporter (VMAT2), neurotransmitter transporter, Slc18a2 (gene 25549) (Q01827 whole entry, looked up): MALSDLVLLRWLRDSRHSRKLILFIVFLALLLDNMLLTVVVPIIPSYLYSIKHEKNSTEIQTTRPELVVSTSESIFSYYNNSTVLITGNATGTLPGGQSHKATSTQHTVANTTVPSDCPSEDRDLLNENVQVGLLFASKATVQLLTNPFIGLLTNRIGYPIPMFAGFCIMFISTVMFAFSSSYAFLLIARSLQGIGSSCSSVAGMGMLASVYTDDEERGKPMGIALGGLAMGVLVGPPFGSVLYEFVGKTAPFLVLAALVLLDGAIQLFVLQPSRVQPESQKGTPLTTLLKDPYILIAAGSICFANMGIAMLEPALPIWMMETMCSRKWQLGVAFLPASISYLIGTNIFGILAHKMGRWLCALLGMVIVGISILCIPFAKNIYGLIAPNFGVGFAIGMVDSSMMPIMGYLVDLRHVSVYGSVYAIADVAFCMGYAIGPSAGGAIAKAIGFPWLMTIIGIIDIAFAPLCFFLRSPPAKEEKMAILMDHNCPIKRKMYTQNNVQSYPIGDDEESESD

## c1ccc(OP(Oc2ccccc2)Oc2ccccc2)cc1
[1]
  outcome: inactive
[2]
  outcome: inactive
[3]
  outcome: inactive
[4]
  outcome: inactive

## c1ccc2c(c1)Nc1ccccc1S2
[1]
  outcome: inactive
[5]
  AC50: 6.58 µM (active)
[4]
  outcome: inactive

## CCOC(=O)c1ccccc1N
[1]
  outcome: inactive
[4]
  outcome: inactive

## ClC(Cl)c1ccccc1
[1]
  outcome: inactive

## O=NN1CCCC1
[1]
  outcome: inactive
[4]
  AC50: 50 µM (active)

## CCCCCCCc1ccc(O)cc1
[1]
  outcome: inactive
[2]
  AC50: 6.26 µM (active)
[3]
  AC50: 4.96 µM (active) and 14.5 µM (active)
  outcome: inactive
[6]
  outcome: inactive
[4]
  AC50: 12.7 µM (active) and 12.5 µM (active) and 12.6 µM (active)
  outcome: inactive

## O=S(=O)(c1ccc(O)cc1)c1ccc(O)cc1
[1]
  outcome: inactive
[3]
  outcome: inactive
[4]
  AC50: 39.5 µM (active)

## ClC1=C(Cl)C2(Cl)C3C(Cl)C(Cl)CC3C1(Cl)C2(Cl)Cl (configuration not stated)
[1]
  outcome: inactive
[7]
  outcome: inactive
[3]
  outcome: inactive
[6]
  outcome: inactive
[4]
  outcome: inactive

## CCNc1nc(Cl)nc(NC(C)(C)C)n1
[1]
  AC50: 13.4 nM (active)
[3]
  outcome: inactive
[6]
  outcome: inactive
[4]
  outcome: inactive

## CC(C)(C)c1ccc(O)cc1
[8]
  outcome: inactive

## O=P(Oc1ccccc1)(Oc1ccccc1)Oc1ccccc1
[1]
  AC50: 2.29 nM (active)
[2]
  AC50: 11.3 µM (active)

## N#C/C=C/c1ccccc1
[9]
  outcome: inactive

## CCCCN(CCCC)SN(C)C(=O)Oc1cccc2c1OC(C)(C)C2
[1]
  outcome: inactive
[3]
  outcome: inactive
[4]
  outcome: inactive

## Cc1ccc(N)cc1N
[7]
  outcome: inactive
[4]
  outcome: inactive

## OCC1CO1 (configuration not stated)
[9]
  outcome: inactive

## Nc1ccc2ccccc2c1
[1]
  outcome: inactive
[8]
  AC50: 14.9 µM (active)
[2]
  AC50: 12.9 µM (active)
[5]
  AC50: 5.64 µM (active)
[4]
  outcome: inactive

## Nc1ccc([N+](=O)[O-])cc1Cl
[10]
  AC50: 44.9 nM (active)
